Consider 7 compounds from PubChem BioAssay (NCI).

Among the test systems are DU-145 prostate; K-562 leukemia; MALME-3M melanoma; MDA-MB-231 breast; RXF 393 renal; SF-268 CNS; SF-295 CNS; SF-539 CNS; UACC-257 melanoma; M14 melanoma; HCT-15 colon; HT29 colon; SNB-75 CNS; SNB-19 CNS; U251 CNS; PC-3 prostate; SK-MEL-5 melanoma; UACC-62 melanoma; LOX IMVI melanoma; SK-MEL-28 melanoma.
Common to all, as to experiment: NCI-60 one-dose screen, 48 h (100 = growth as untreated, 0 = no growth, -100 = all killed)
Holding throughout (details): 10 µM unless noted

Compounds without any hit were thinned out: in the full panel of roughly 83,000, 20% have a hit.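 Results are percent growth after 48 hours of single-concentration exposure. 100 means growth as in untreated cells, lower positive values show inhibition; negative values down to -100 show cell death.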 Values without a mark were called inactive. Activity calls are given as the source filed them. How the source made its calls: active means growth percent below 10; inactive means the rest.

Turning to `O=[N+]([O-])c1cccc(C2c3ccccc3Oc3ccccc32)c1`, the growth was 101% in the assay with DU-145 prostate; 65.7% in the assay with K-562 leukemia; 101% with MALME-3M melanoma; 92% in the assay on MDA-MB-231 breast; 109% with RXF 393 renal; 102% with SF-268 CNS. Also, the growth with SF-295 CNS was 76.9%; with SF-539 CNS, 112%; in the assay on UACC-257 melanoma, 104%; in the assay on M14 melanoma it was 110%; in the assay on HCT-15 colon, 71.1%; in the assay with HT29 colon it was 85.1%. Besides, the growth was 94.4% in the assay on SNB-75 CNS; 97.1% in the assay with SNB-19 CNS; 94.7% in the assay on U251 CNS; 84.2% in the assay with PC-3 prostate; 99.4% in the assay with SK-MEL-5 melanoma; 86.1% with UACC-62 melanoma. Also, the growth with LOX IMVI melanoma is 85.8%; in the assay with SK-MEL-28 melanoma, 107%.
In the case of `COc1ccccc1N1CCN(CCCOc2ccc(OCCCN3CCN(c4ccccc4OC)CC3)c(C(=O)c3cc(OC)c(OC)c(OC)c3)c2)CC1`, the growth was 105% in the assay with DU-145 prostate; 67.6% with K-562 leukemia; 113% in the assay on MALME-3M melanoma; 113% with MDA-MB-231 breast; 126% in the assay on RXF 393 renal; 110% in the assay on SF-268 CNS. Moreover, the growth was 109% with SF-295 CNS; 107% in the assay with SF-539 CNS; 107% with UACC-257 melanoma; 108% with M14 melanoma; 140% in the assay with HCT-15 colon; 101% with HT29 colon. The growth in the assay on SNB-75 CNS was 120%; in the assay on SNB-19 CNS, 102%; in the assay on U251 CNS, 118%; in the assay on PC-3 prostate, 95.9%; with SK-MEL-5 melanoma, 87.6%; with UACC-62 melanoma it was 109%. Moreover, the figures for the growth in the assay on LOX IMVI melanoma and in the assay with SK-MEL-28 melanoma were 116% and 115%, respectively.
Consider `CC(C)CCC[C@@H](C)[C@H]1CC[C@H]2[C@@H]3CC=C4N(c5ccccc5)C(=O)CC[C@]4(C)[C@H]3CC[C@]12C`, for which the growth was 103% in the assay with DU-145 prostate; 103% with K-562 leukemia; 97.8% with MALME-3M melanoma; 111% in the assay with MDA-MB-231 breast; 103% in the assay on RXF 393 renal; 99.3% with SF-268 CNS. Besides, the growth in the assay on SF-295 CNS was 99%; in the assay on SF-539 CNS, 101%; in the assay on UACC-257 melanoma, 105%; in the assay with M14 melanoma it was 96.1%; with HCT-15 colon, 96.4%; in the assay with HT29 colon, 90.3%. The growth with SNB-75 CNS is 93.6%; with SNB-19 CNS, 109%; in the assay with U251 CNS, 101%; with PC-3 prostate it was 80.4%; with SK-MEL-5 melanoma, 99.1%; with UACC-62 melanoma it was 98.9%. The growth in the assay on LOX IMVI melanoma is 98%; with SK-MEL-28 melanoma, 106%.
Regarding `Cc1ccccc1C[P+](c1ccccc1)(c1ccccc1)c1ccccc1`, the growth was 32.4% in the assay with DU-145 prostate; 22.4% with K-562 leukemia; 5.05% (active) in the assay with MALME-3M melanoma; 46.3% in the assay on MDA-MB-231 breast; 50.4% in the assay on RXF 393 renal; 16.7% with SF-268 CNS. Also, the growth in the assay on SF-295 CNS is 25.2%; with SF-539 CNS, 33.6%; in the assay on UACC-257 melanoma, -1.88% (active); with M14 melanoma, 29.2%; in the assay with HCT-15 colon, 107%; in the assay on HT29 colon, 10.5%. Moreover, the growth was 9.33% (active) in the assay with SNB-75 CNS; 28.7% in the assay on SNB-19 CNS; 16.4% with U251 CNS; 14.5% with PC-3 prostate; -23.2% (active) in the assay with SK-MEL-5 melanoma; 18.8% in the assay with UACC-62 melanoma. Further, the growth in the assay on LOX IMVI melanoma was 14.7%; in the assay on SK-MEL-28 melanoma it was 27.2%.
For the compound `O=C(COc1ccc(Cl)cc1)N1CCN(Cc2ccc3c(c2)OCO3)CC1`, the growth with DU-145 prostate is 113%; with K-562 leukemia it was 84.8%; with MALME-3M melanoma, 98.4%; in the assay with MDA-MB-231 breast, 87.2%; with RXF 393 renal it was 109%; in the assay on SF-268 CNS, 95.9%. For the same compound, the growth was 95.4% in the assay with SF-295 CNS; 104% in the assay on SF-539 CNS; 103% with UACC-257 melanoma; 111% in the assay with M14 melanoma; 96.8% in the assay with HCT-15 colon; 112% with HT29 colon. Also, the growth in the assay on SNB-75 CNS was 102%; in the assay with SNB-19 CNS it was 95.6%; with U251 CNS it was 94.3%; with PC-3 prostate it was 90.3%; in the assay with SK-MEL-5 melanoma, 97.7%; with UACC-62 melanoma, 81.8%. Moreover, the growth was 89.5% in the assay with LOX IMVI melanoma and 116% with SK-MEL-28 melanoma.
Consider `O=S(c1ccccc1)c1ccc2nnnn2n1` (stereo not given), for which the growth with DU-145 prostate is 105%; with K-562 leukemia it was -9.22% (active); with MALME-3M melanoma, 103%; in the assay with MDA-MB-231 breast it was 104%; with RXF 393 renal, 117%; in the assay with SF-268 CNS, 97.1%. Further, the growth was 102% in the assay on SF-295 CNS; 102% with SF-539 CNS; 99.6% in the assay with UACC-257 melanoma; 99% with M14 melanoma; 79.8% in the assay on HCT-15 colon; 92% with HT29 colon. Moreover, the growth in the assay with SNB-75 CNS is 107%; in the assay with SNB-19 CNS, 107%; with U251 CNS it was 103%; in the assay with PC-3 prostate it was 96.6%; in the assay on SK-MEL-5 melanoma, 99.8%; with UACC-62 melanoma it was 98.6%. Also, the growth with LOX IMVI melanoma was 89.7%; in the assay on SK-MEL-28 melanoma it was 105%.
For the compound `Cc1cc(C)c(O)c(C(=O)CC(Br)C(=O)O)c1` (stereo not given), the growth with DU-145 prostate was 95.3%; in the assay with K-562 leukemia it was 84.5%; with MALME-3M melanoma it was 111%; with MDA-MB-231 breast it was 121%; in the assay with RXF 393 renal it was 119%; in the assay on SF-268 CNS it was 95.9%. Also, the growth is 101% in the assay on SF-295 CNS; 91.2% in the assay with SF-539 CNS; 96.2% in the assay on UACC-257 melanoma; 95.1% in the assay on M14 melanoma; 103% with HCT-15 colon; 99.1% in the assay on HT29 colon. Moreover, the growth in the assay on SNB-75 CNS is 102%; in the assay with SNB-19 CNS, 108%; in the assay with U251 CNS it was 100%; in the assay with PC-3 prostate, 89.7%; with SK-MEL-5 melanoma, 101%; in the assay on UACC-62 melanoma it was 95.7%. For the same compound, the growth in the assay with LOX IMVI melanoma is 93.1%; in the assay with SK-MEL-28 melanoma, 101%.
